Results: PubChem BioAssay (Tox21)
“And” between values parts separate entries of the source, which are not always exact repeats. Equal values may be shown once. Inconclusive results are not listed. Entries that show only a call come without a potency. Some structures have more than one record in an assay (separate samples or runs), and their calls can disagree. The source made the active and inactive calls. Calls come from the whole dose curve; as a rule, active = well fitted inhibition curve with a large enough effect in the repeat runs; inconclusive = weak or mixed curves; inactive = no such curve, though single readings can be large or run the other way.

The compounds below were run against Androgen receptor (Homo sapiens) (UniProt P10275) (assay: qHTS assay to identify small molecule antagonists of the androgen receptor (AR) signaling pathway using the MDA cell line in the presence of 0.5 nM R1881 (AID 1259243; note: nearly all actives have a fitted effect of over 50% in size)). Settings: MDA-kb2 MMTV-luciferase, R1881 0.5 nM, 16 h; series mostly up to 92.4 µM.
Androgen receptor (Homo sapiens), sequence (P10275 whole entry, looked up): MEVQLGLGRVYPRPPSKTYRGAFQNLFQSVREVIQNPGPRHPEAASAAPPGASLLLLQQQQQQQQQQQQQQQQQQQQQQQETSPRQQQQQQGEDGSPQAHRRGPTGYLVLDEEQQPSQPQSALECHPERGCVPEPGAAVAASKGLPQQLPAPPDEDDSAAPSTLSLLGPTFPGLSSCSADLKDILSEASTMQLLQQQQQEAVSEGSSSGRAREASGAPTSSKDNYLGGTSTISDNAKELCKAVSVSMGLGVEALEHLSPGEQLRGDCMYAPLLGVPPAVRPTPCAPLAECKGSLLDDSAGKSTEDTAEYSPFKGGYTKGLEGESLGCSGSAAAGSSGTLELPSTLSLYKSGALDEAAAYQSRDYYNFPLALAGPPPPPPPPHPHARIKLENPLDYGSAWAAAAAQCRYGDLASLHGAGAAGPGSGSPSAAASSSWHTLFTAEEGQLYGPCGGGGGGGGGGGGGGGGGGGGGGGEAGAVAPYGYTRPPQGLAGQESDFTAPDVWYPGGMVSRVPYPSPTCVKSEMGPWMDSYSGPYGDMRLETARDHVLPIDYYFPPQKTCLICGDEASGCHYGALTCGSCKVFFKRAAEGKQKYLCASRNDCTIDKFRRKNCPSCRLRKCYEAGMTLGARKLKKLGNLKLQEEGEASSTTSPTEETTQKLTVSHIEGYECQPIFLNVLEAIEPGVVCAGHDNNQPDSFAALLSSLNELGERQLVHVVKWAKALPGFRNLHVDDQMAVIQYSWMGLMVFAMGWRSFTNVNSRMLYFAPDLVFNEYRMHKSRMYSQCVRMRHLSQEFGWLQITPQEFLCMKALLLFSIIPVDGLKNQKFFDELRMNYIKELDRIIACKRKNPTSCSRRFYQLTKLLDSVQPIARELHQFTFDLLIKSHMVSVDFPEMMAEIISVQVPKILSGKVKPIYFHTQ
Description: U.S. Tox21 Program National Center for Advancing Translational Sciences [NCATS] NIH Chemical Genomics Center [NCGC] U.S. Environmental Protection Agency [EPA] National Institutes of Environmental Health Sciences [NIEHS] National Toxicology Program [NTP] U.S. Food and Drug Administration [FDA] Tox21 Assay Overview: Androgen receptor (AR) is an important member of the nuclear receptor family. Its signaling plays a critical role in AR-dependent prostate cancer and other androgen related diseases. Considerable attention has been given in the past decades to develop methods to study and screen for the environmental chemicals that have the potential to interfere with metabolic homeostasis, reproduction, developmental and behavioral functions. Therefore AR binding assay for screening androgen antagonists can be used to identify potential endocrine disruptors. MDA-kb2 cells (from ATCC, deposited by Wilson et al.) were used to screen for AR inhibitors against Tox21 compound libraries. These cells are human breast carcinoma cells that were stably transfected with a luciferase reporter gene under control of the MMTV promoter that contains response elements for both androgen receptor (AR) and glucocorticoid receptor (GR). The current screening for identification of AR inhibitors against Tox21 libraries used lower concentration (0.5 nM) of R1881 as a stimulator.
Tox21 Assay Protocol Summary: MDA-kb2 cells (cells cultured without CO2) were dispensed at 3,000 cells/well in 4 uL of culture medium into white wall/solid-bottom 1536-well plates (Corning Life Sciences, Corning, NY) using a Multidrop Combi (ThermoFisher Scientific, Waltham, MA) dispenser. After the assay plates were incubated at a 37C and 0% CO2 for 5 hr, 23 nL of compounds dissolved in DMSO, positive controls or DMSO only was transferred to the assay plate by a Pintool station (Kalypsys, San Diego, CA). The transfer of compounds was followed by the addition of 1 uL of 0.5 nM (final concentration) agonist (R1881)/culture medium using a Flying Reagent Dispenser (FRD, Aurora Discovery, San Diego, CA). The plates were incubated at 37C and 0% CO2 for 16 hr. For luciferase reporter gene assay, 4 uL of ONE-Glo reagent (Promega Corporation, Madison, WI) was added to each well using the FRD and after 30 min incubation at room temperature luminescence intensity was measured using ViewLux plate reader (PerkinElmer, Shelton, CT).
Potency is the fitted concentration of half-maximal effect.

| Structure (SMILES) | Potency |
| --- | --- |
| CCC1(c2ccc(N)cc2)CCC(=O)NC1=O (stereo unspecified) | inactive |
| CC(C)=CC1C(C(=O)OCN2C(=O)C3=C(CCCC3)C2=O)C1(C)C (stereo unspecified) | inactive |
| COC(=O)Nc1nc2ccccc2[nH]1 | inactive |
| CC(C)(c1ccc(OCC2CO2)cc1)c1ccc(OCC2CO2)cc1 (stereo unspecified) | inactive |
| O=C(O)c1nn(Cc2ccc(Cl)cc2Cl)c2ccccc12 | inactive |
| COP(=S)(OC)SCn1nnc2ccccc2c1=O | 23.9 µM (active) and 17.2 µM (active) |
| N#Cc1nn(-c2c(Cl)cc(C(F)(F)F)cc2Cl)c(N)c1S(=O)C(F)(F)F (stereo unspecified) | 9.75 µM (active) and 15 µM (active) |
| O=[N+]([O-])c1ccc(Cl)c([N+](=O)[O-])c1 | 12.4 µM (active) |
| Oc1ccc(Cl)cc1Cc1ccccc1 | 12.2 µM (active) and 4.38 µM (active) |
| COP(=S)(OC)Oc1ccc(S(=O)(=O)N(C)C)cc1 | inactive |
| CNC(=O)Oc1cccc2c1OC(C)(C)C2 | inactive |
| CCOP(=S)(OCC)OP(=S)(OCC)OCC | inactive |
| O=C1CCCO1 | inactive |
| S=c1[nH]c2ccccc2[nH]1 | inactive |
| CCC(=O)Nc1ccc(Cl)c(Cl)c1 | 7 µM (active) and 13.7 µM (active) |
| C=CC(Cl)CCl (stereo unspecified) | inactive |
| O=[N+]([O-])/N=C1\NCCN1Cc1ccc(Cl)nc1 | inactive |
| C=CC(=O)OCC(CC)(COC(=O)C=C)COC(=O)C=C | 4.99 µM (active) and 13.7 µM (active) |
| COP(=S)(OC)Oc1ccc(Sc2ccc(OP(=S)(OC)OC)cc2)cc1 | 61.1 µM (active) and inactive |
| CC1=C(C(=O)Nc2ccccc2)SCCO1 | inactive |
| Clc1cccc(C(Cl)(Cl)Cl)n1 | inactive |
